# Test results as given in PubChem BioAssay (EPA / NIEHS).
# “And” between values parts separate entries of the source, which are not always exact repeats. Identical values can stand only once. Inconclusive results are not listed. Some compounds were tested as several samples or in several runs, with calls that do not always agree. The source made the active and inactive calls. How the source made its calls: active means hit-call score of the fitted dose curve at least 0.9, where 1 is the maximum; inconclusive means response in the unintended direction; inactive means score below 0.9.
# Experiment: CCTE_Simmons_CellTiterGLO_HEK293T: Viability Assessment in CCTE's Assays for Thyroperoxidase (TPO) Inhibition, Simmons Lab (AID 2283665);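 on AC50: cells exposed to compound for 24 h before readout; actives reduce ATP signal below DMSO vehicle meaning cytotoxicity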
# Summary of the method: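 Cells were seeded overnight, then exposed to an eight-point series up to 87.5 uM final for 24 hours. CellTiter-Glo reagent was added and luminescence read after 20 min, giving ATP-based viability versus DMSO.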
SMILES,outcome,AC50
COP(=S)(OC)Oc1ccc(SC)c(C)c1,inactive,–
COc1nn(CSP(=S)(OC)OC)c(=O)s1,inactive,–
COP(=O)(OC)OC=C(Cl)Cl,inactive,–
O=C1c2ccccc2C(=O)N1SC(Cl)(Cl)Cl,–,9.19 µM (active)

# Experiment: Tanguay_ZF_120hpf_TR_legacy: (Legacy) Oregon State University Tanguay Lab 120 Hour Post-fertilization zebrafish Assay for Touch Response (AID 2283667)
# Summary of the method: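 Binary touch-response call at 120 hpf, analysed as gain of signal versus DMSO baseline. Wild-type 5D larvae, static exposure at 28C, 0.64% DMSO final; 5uM trimethyltin chloride as positive control.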
SMILES,outcome,AC50
O=C(O)C(F)(F)C(F)(F)C(F)(F)C(F)(F)C(F)(F)C(F)(F)C(F)(F)F,inactive,–
Oc1ccc(Cl)cc1Cc1ccccc1,inactive,–
CCC(C)(C)C(=O)OC1=C(c2ccc(Cl)cc2Cl)C(=O)OC12CCCCC2,inactive,–
CCOC1Oc2ccc(OS(C)(=O)=O)cc2C1(C)C (stereo not given),inactive,–
C#CCN1C(=O)COc2cc(F)c(N3C(=O)C4=C(CCCC4)C3=O)cc21,inactive,–
CC[C@H](C)[C@H]1O[C@]2(C=C[C@@H]1C)C[C@@H]1C[C@@H](C/C=C(\C)[C@@H](O[C@H]3C[C@H](OC)[C@@H](O[C@H]4C[C@H](OC)[C@@H](O)[C@H](C)O4)[C@H](C)O3)[C@@H](C)/C=C/C=C3\CO[C@@H]4[C@H](O)C(C)=C[C@@H](C(=O)O1)[C@]34O)O2 (tested in a mixture with another compound),–,450 nM (active)
COc1nn(CSP(=S)(OC)OC)c(=O)s1,inactive,–
CC(C)(C)C(O)C(Oc1ccc(Cl)cc1)n1cncn1 (stereo not given),inactive,41.5 µM (active) and 65.4 µM (active)
CCOCN(C(=O)CCl)c1c(C)cccc1CC,inactive,–
O=[N+]([O-])c1c(Cl)c(Cl)c(Cl)c(Cl)c1Cl,inactive,–
CC(C)OC(=O)Nc1cccc(Cl)c1,inactive,–
COP(=O)(OC)OC=C(Cl)Cl,inactive,–
O=C1c2ccccc2C(=O)N1SC(Cl)(Cl)Cl,inactive,–
ClC1C(Cl)C(Cl)C(Cl)C(Cl)C1Cl (stereo not given),inactive,–
O=S1OCC2C(CO1)C1(Cl)C(Cl)=C(Cl)C2(Cl)C1(Cl)Cl (stereo not given),inactive,–
CCC(C)Nc1c([N+](=O)[O-])cc(C(C)(C)C)cc1[N+](=O)[O-] (stereo not given),inactive,–
CCN(CC)C(=O)SCc1ccc(Cl)cc1,inactive,–
CC(C)N(C(=O)COc1nnc(C(F)(F)F)s1)c1ccc(F)cc1,inactive,–
CC(C)(C)C(O)/C(=C\c1ccc(Cl)cc1Cl)n1cncn1 (stereo not given),inactive,–
CCCN(CCC)c1c([N+](=O)[O-])cc(C(F)(F)F)cc1[N+](=O)[O-],inactive,–
